Reference: PubChem BioAssay AID1159580 (chemical genetic matrix, 2015)
Several values for one entry are separate records, joined by “and”; a condition that tells them apart may be missing. Equal entries are not always repeated. About 2,000 (36%) of roughly 5,500 compounds were called active. Not shown: some 18% with an inconclusive outcome. No stated cut-off is given here; in the data, active means normalized growth mostly below about 0.91 (no sharp cut-off); inconclusive means no clear call, values can overlap the other calls; inactive means mostly above about 0.92. This is one part of the list.

Assay: chemical genetic growth profiling, strain panel (AID 1159580);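 further: tested at 20 µM; growth read once vehicle control cultures reached saturation at 30 °C; 1 = growth at the plate median or of vehicle wells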
Settings: S. cerevisiae deletion strains, growth OD
[1] = locus YAL013W, strain DEP1, stronger effect = lower value
[2] = locus YBR229C, strain ROT2, stronger effect = lower value
[3] = locus YDL101C, strain DUN1, stronger effect = lower value
[4] = locus YDL134C, strain PPH21, stronger effect = lower value
[5] = locus YEL061C, strain CIN8, stronger effect = lower value
[6] = locus YHR030C, strain SLT2, stronger effect = lower value
[7] = locus YJR043C, strain POL32, stronger effect = lower value
[8] = locus YJR075W, strain HOC1, stronger effect = lower value
[9] = locus YLR039C, strain RIC1, stronger effect = lower value
[10] = locus YLR262C, strain YPT6, stronger effect = lower value
[11] = locus YMR263W, strain SAP30, stronger effect = lower value
[12] = locus YMR307W, strain GAS1, stronger effect = lower value
[13] = locus YNL153C, strain GIM3, stronger effect = lower value
[14] = locus YPL055C, strain LGE1, stronger effect = lower value
[15] = locus YPL241C, strain CIN2, stronger effect = lower value

Measured: normalized growth

Cc1c(S(=O)(=O)c2ccc(Cl)cc2)cnc2cc(C(C)(C)C)nn12
inactive: [1] 1.01 | [2] 1.02 | [3] 1 | [4] 1.03 | locus YDR150W, strain NUM1, stronger effect = lower value 0.987 | [5] 1.01 | locus YGR078C, strain PAC10, stronger effect = lower value 1.01 | [6] 1.07 | locus YHR087W, strain rtc3, stronger effect = lower value 1.01 | [7] 1.01 | [8] 1.01 | [9] 1.03 | locus YLR058C, strain SHM2 (second series), stronger effect = lower value 1.01 | locus YLR085C, strain ARP6, stronger effect = lower value 1.02 | [10] 1.03 | locus YML094W, strain GIM5, stronger effect = lower value 1.01 | locus YMR219W, strain ESC1, stronger effect = lower value 1.01 | [11] 0.982 | [12] 0.945 | locus YNL128W, strain TEP1, stronger effect = lower value 1.01 | [13] 1 | locus YNL298W, strain CLA4 (second series), stronger effect = lower value 1.05 | locus YNL322C, strain KRE1, stronger effect = lower value 1.01 | locus YNR030W, strain Alg12, stronger effect = lower value 1.05 | locus YOL006C, strain TOP1, stronger effect = lower value 1.06 | [14] 1.01 | [15] 0.996 | locus YPR135W, strain CTF4, stronger effect = lower value 1.06

Nc1ccc(S(=O)(=O)c2ccc(N)cc2)cc1
inactive: [1] 1.01 | locus YAL021C, strain ccr4, stronger effect = lower value 0.99 | locus YAL026C, strain drs2, stronger effect = lower value 1 | locus YAL030W, strain snc1, stronger effect = lower value 0.976 | locus YBL061C, strain skt5, stronger effect = lower value 0.993 | locus YBR009C, strain hhf1, stronger effect = lower value 1 | locus YBR021W, strain FUR4, stronger effect = lower value 1.04 | locus YBR023C, strain chs3, stronger effect = lower value 0.979 | locus YBR171W, strain sec66, stronger effect = lower value 1 | [2] 1.01 | locus YBR231C, strain swc5, stronger effect = lower value 0.975 | locus YBR279W, strain paf1, stronger effect = lower value 0.983 | locus YCL011C, strain gbp2, stronger effect = lower value 0.999 | locus YCL016C, strain dcc1, stronger effect = lower value 0.997 | locus YCL029C, strain bik1, stronger effect = lower value 1.03 | locus YCL069W, strain vba3, stronger effect = lower value 1.01 | locus YCR088W, strain abp1, stronger effect = lower value 1.01 | locus YDL005C, strain med2, stronger effect = lower value 0.98 | locus YDL035C, strain GPR1, stronger effect = lower value 1.03 | locus YDL040C, strain nat1, stronger effect = lower value 0.991 | locus YDL074C, strain BRE1, stronger effect = lower value 1.02 | [3] 1.02 | [4] 1.02 | locus YDL185W, strain tfp1, stronger effect = lower value 1.02 | locus YDL192W, strain arf1, stronger effect = lower value 1.01 | locus YDR001C, strain nth1, stronger effect = lower value 1 | locus YDR069C, strain doa4, stronger effect = lower value 0.987 | locus YDR101C, strain arx1, stronger effect = lower value 0.987 | locus YDR137W, strain rgp1, stronger effect = lower value 1.01 | locus YDR159W, strain sac3, stronger effect = lower value 0.979 | locus YDR162C, strain NBP2, stronger effect = lower value 1.04 | locus YDR195W, strain ref2 0.939 | locus YDR297W, strain sur2, stronger effect = lower value 0.996 | locus YDR318W, strain mcm21, stronger effect = lower value 1.01 | locus YDR334W, strain swr1, stronger effect = lower value 0.986 | locus YDR335W, strain msn5, stronger effect = lower value 1 | locus YDR388W, stronger effect = lower value 1 | locus YDR392W, strain spt3, stronger effect = lower value 0.992 | locus YDR502C, strain sam2, stronger effect = lower value 1 | locus YEL003W, strain gim4, stronger effect = lower value 1.01 | locus YEL037C, strain rad23, stronger effect = lower value 1.01 | locus YEL061C, strain CIN8 (second series), stronger effect = lower value 1 | [5] 1.01 | locus YER015W, strain faa2, stronger effect = lower value 0.999 | locus YER016W, strain bim1, stronger effect = lower value 0.991 | locus YER110C, stronger effect = lower value 0.993 | locus YER111C, strain swi4, stronger effect = lower value 1.02 | locus YER155C, strain BEM2 (second series), stronger effect = lower value 0.954 | locus YER155C, strain BEM2, stronger effect = lower value 1.02 | locus YER167W, strain BCK2, stronger effect = lower value 1.02 | locus YFR010W, strain ubp6, stronger effect = lower value 0.988 | locus YGL078C, strain dbp3, stronger effect = lower value 0.993 | locus YGL086W, strain mad1, stronger effect = lower value 1 | locus YGL167C, strain pmr1, stronger effect = lower value 0.995 | locus YGL173C, strain kem1, stronger effect = lower value 0.979 | locus YGL227W, strain vid30, stronger effect = lower value 1.01 | locus YGL240W, strain doc1, stronger effect = lower value 0.988 | locus YGL248W, strain PDE1, stronger effect = lower value 1.02 | locus YGL253W, strain hxk2, stronger effect = lower value 0.99 | locus YGR135W, strain pre9, stronger effect = lower value 1.01 | locus YGR229C, strain SMI1, stronger effect = lower value 1.03 | locus YGR252W, strain gcn5, stronger effect = lower value 1.01 | locus YHR013C, strain ard1, stronger effect = lower value 0.973 | locus YHR027C, strain rpn1, stronger effect = lower value 0.991 | [6] 1.02 and 1.01 | locus YHR079C, strain IRE1 (second series), stronger effect = lower value 1.01 | locus YHR079C, strain IRE1, stronger effect = lower value 1.03 | locus YHR094C, strain hxt1, stronger effect = lower value 1.01 | locus YHR129C, strain ARP1, stronger effect = lower value 1.01 | locus YHR142W, strain chs7, stronger effect = lower value 1.01 | locus YHR200W, strain rpn10, stronger effect = lower value 1 | locus YIL066C, strain RNR3, stronger effect = lower value 1.02 | locus YIL073C, strain SPO22, stronger effect = lower value 1.03 | locus YIL125W, strain kgd1, stronger effect = lower value 1.01 | locus YIR030C, strain dcg1, stronger effect = lower value 1.01 | locus YJL092W, strain hpr5, stronger effect = lower value 0.998 | locus YJL095W, strain BCK1 (second series), stronger effect = lower value 0.983 | locus YJL095W, strain BCK1, stronger effect = lower value 1.02 and 1.03 | locus YJL115W, strain asf1, stronger effect = lower value 1 | locus YJL129C, strain trk1, stronger effect = lower value 0.991 | locus YJL134W, strain LCB3, stronger effect = lower value 1.03 | locus YJL154C, strain vps35, stronger effect = lower value 0.987 | locus YJL164C, strain tpk1, stronger effect = lower value 0.987 | locus YJL166W, strain qcr8, stronger effect = lower value 1 | locus YJL168C, strain set2, stronger effect = lower value 0.996 | locus YJL187C, strain SWE1 (second series), stronger effect = lower value 1.01 | locus YJL187C, strain SWE1, stronger effect = lower value 1 | [7] 1.01 | locus YJR066W, strain TOR1, stronger effect = lower value 0.98 | [8] 1.02 | locus YKL009W, strain mrt4, stronger effect = lower value 0.988 | locus YKL068W, stronger effect = lower value 1.01 | locus YKL085W, strain MDH1 (second series), stronger effect = lower value 1.01 | locus YKL085W, strain MDH1, stronger effect = lower value 1.01 | locus YKL160W, strain elf1, stronger effect = lower value 0.988 | locus YKR001C, strain vps1, stronger effect = lower value 0.994 | locus YKR026C, strain gcn3, stronger effect = lower value 0.99 | locus YKR091W, strain srl3, stronger effect = lower value 1 | locus YLL001W, strain dnm1, stronger effect = lower value 0.991 | locus YLL026W, stronger effect = lower value 0.987 | locus YLL041C, strain sdh2, stronger effect = lower value 1.01 | locus YLR027C, strain aat2, stronger effect = lower value 1 | [9] 0.972 | locus YLR058C, strain SHM2, stronger effect = lower value 1.02 | locus YLR102C, strain apc9, stronger effect = lower value 1.01 | locus YLR113W, strain HOG1, stronger effect = lower value 1.05 | locus YLR221C, strain rsa3, stronger effect = lower value 0.984 | locus YLR258W, strain gsy2, stronger effect = lower value 0.999 | locus YLR262C, strain YPT6 (second series), stronger effect = lower value 0.966 | [10] 1.02 | locus YLR268W, strain sec22, stronger effect = lower value 1.01 | locus YLR320W, strain mms22, stronger effect = lower value 0.995 | locus YLR330W, strain CHS5, stronger effect = lower value 1.02 | locus YLR342W, strain FKS1 (second series), stronger effect = lower value 1.03 | locus YLR342W, strain FKS1, stronger effect = lower value 0.996 | locus YLR357W, strain rsc2, stronger effect = lower value 0.969 | locus YLR370C, strain arc18, stronger effect = lower value 0.992 | locus YLR371W, strain rom2, stronger effect = lower value 1.01 | locus YLR384C, strain iki3, stronger effect = lower value 0.987 | locus YLR418C, strain cdc73, stronger effect = lower value 1 | locus YML016C, strain PPZ1, stronger effect = lower value 1.01 | locus YML032C, strain rad52, stronger effect = lower value 0.999 | locus YML120C, strain ndi1, stronger effect = lower value 0.999 | locus YML124C, strain tub3, stronger effect = lower value 1.02 | locus YMR058W, strain fet3, stronger effect = lower value 1 | locus YMR078C, strain ctf18, stronger effect = lower value 1.01 | locus YMR125W, strain sto1, stronger effect = lower value 1 | locus YMR129W, stronger effect = lower value 0.996 | locus YMR205C, strain PFK2, stronger effect = lower value 0.976 | locus YMR223W, strain ubp8, stronger effect = lower value 0.994 | locus YMR231W, strain pep5, stronger effect = lower value 0.986 | [11] 1.01 | [12] 1.08 | locus YNL067W, strain RPL9B, stronger effect = lower value 1.02 | locus YNL071W, strain lat1, stronger effect = lower value 0.997 | [13] 1.01 | locus YNL183C, strain NPR1, stronger effect = lower value 0.98 | locus YNL209W, strain ssb2, stronger effect = lower value 1 | locus YNL233W, strain BNI4, stronger effect = lower value 1.02 | locus YNL248C, strain rpa49, stronger effect = lower value 0.951 | locus YNL250W, strain rad50, stronger effect = lower value 0.985 | locus YNL271C, strain bni1, stronger effect = lower value 0.995 | locus YNL298W, strain CLA4, stronger effect = lower value 1 | locus YNL307C, strain MCK1, stronger effect = lower value 1 | locus YNL322C, strain KRE1 (second series), stronger effect = lower value 1 | locus YNR049C, strain mso1, stronger effect = lower value 1 | locus YNR052C, strain pop2, stronger effect = lower value 1.01 | locus YOL012C, strain htz1 0.692 | locus YOL147C, strain pex11, stronger effect = lower value 1.01 | locus YOR001W, strain rrp6, stronger effect = lower value 0.998 | locus YOR061W, strain CKA2, stronger effect = lower value 1.02 | locus YOR069W, strain VPS5, stronger effect = lower value 1.01 | locus YOR070C, strain gyp1, stronger effect = lower value 0.992 | locus YOR080W, strain dia2, stronger effect = lower value 0.984 | locus YOR083W, strain WHI5, stronger effect = lower value 0.984 | locus YOR106W, strain vam3, stronger effect = lower value 1.01 | locus YOR136W, strain idh2, stronger effect = lower value 1 | locus YOR144C, strain elg1, stronger effect = lower value 1.01 | locus YOR184W, strain ser1, stronger effect = lower value 1.02 | locus YOR231W, strain MKK1, stronger effect = lower value 1.04 | locus YOR265W, strain rbl2, stronger effect = lower value 0.987 | locus YOR270C, strain vph1, stronger effect = lower value 1.05 | locus YOR290C, strain snf2, stronger effect = lower value 0.99 | locus YOR316C, strain cot1, stronger effect = lower value 1 | locus YPL051W, strain arl3, stronger effect = lower value 0.977 | [14] 1.03 | locus YPL078C, strain atp4, stronger effect = lower value 0.998 | locus YPL106C, strain sse1, stronger effect = lower value 0.984 | locus YPL240C, strain hsp82, stronger effect = lower value 0.991 | [15] 1.01 | locus YPL256C, strain CLN2, stronger effect = lower value 1.02 | locus YPR119W, strain clb2, stronger effect = lower value 1.01 | locus YPR141C, strain kar3, stronger effect = lower value 1.02 | locus YPR163C, strain tif3, stronger effect = lower value 1.01 | locus YPR167C, strain met16, stronger effect = lower value 1.01 | strain wtn01, stronger effect = lower value 0.983
